Bioassay records as filed in PubChem BioAssay.
In the library only some 5.6% were active in any assay of this set; here they are far more common.
PfG6PD inh = PfG6PD enzyme inhibitors, primary screen, biochemical, fluorescence intensity, uHTS; glucose-6-phosphate dehydrogenase-6-phosphogluconolactonase (Plasmodium falciparum 3D7); PfGluPho enzyme, NADPH resazurin-diaphorase fluorescence; inhibition, % at 20 µM; 350,000 tested, 0.78% active; AID 504690, 2011;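 active = inhibition reaching at least a set limit at 20 µM in the primary screen, cut at about 59% in these data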;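 also: 0% = DMSO wells with substrate and 100% = DMSO wells lacking glucose-6-phosphate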
PHOSPHO1 block = PubChem AID 1565; 290,000 tested, 1.1% active; recombinant PHOSPHO1, absorbance phosphatase assay; Phosphoethanolamine/phosphocholine phosphatase (Homo sapiens), Q8TCT1; inhibition, % at 13.3 µM; in the data active = inhibition above about 60%
Target sequence (Q8TCT1 whole entry, looked up): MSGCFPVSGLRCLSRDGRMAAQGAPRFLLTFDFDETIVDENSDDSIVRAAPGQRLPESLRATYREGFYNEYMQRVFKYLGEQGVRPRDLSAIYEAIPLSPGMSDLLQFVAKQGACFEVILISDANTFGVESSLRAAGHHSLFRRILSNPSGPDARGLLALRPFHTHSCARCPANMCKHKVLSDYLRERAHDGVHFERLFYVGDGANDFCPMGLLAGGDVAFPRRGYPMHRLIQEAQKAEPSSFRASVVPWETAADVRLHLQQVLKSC
ALR H2O2 inh = inhibitors of human ALR sulfhydryl oxidase, primary screen, biochemical, H2O2 detection, HRP-luminol luminescence, single point. FAD-linked sulfhydryl oxidase ALR (Homo sapiens), P55789. purified ALR, DTT oxidation. inhibition, % (no concentration beside the values). 290,000 tested, 3.8% active. AID 485317, 2010;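 active = mean replicate inhibition above about 79%, with every replicate also reaching it, limit read from the data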
Target sequence (P55789 whole entry, looked up): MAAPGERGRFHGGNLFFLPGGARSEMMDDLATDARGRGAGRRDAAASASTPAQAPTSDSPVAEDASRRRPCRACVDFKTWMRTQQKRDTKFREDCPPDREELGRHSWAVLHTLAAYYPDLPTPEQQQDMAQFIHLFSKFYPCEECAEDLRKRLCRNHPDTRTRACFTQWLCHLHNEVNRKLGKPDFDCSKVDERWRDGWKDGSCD
Cardio protect = cardioprotection against H2O2-induced cell death, primary screen, uHTS, H9c2 cells, ATPLite luminescence | protection from H2O2 cell death, % at 20 µM | H9c2 cardiomyocytes, H2O2 injury protection, 2 h | AID 588492, 2011 | 360,000 tested, 0.63% active;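 active = compounds giving at least 50% protection of heart cells from peroxide-induced death in the single-dose screen, raw or plate-pattern-corrected value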;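 also: 0% = DMSO wells with peroxide and 100% = DMSO wells without peroxide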
PfM18AAP inh = PfM18AAP inhibitors, malaria aminopeptidase, primary screen, biochemical, QFRET, recombinant enzyme | inhibition, % at 7.35 µM | H-Glu-NHMec fluorogenic cleavage | 290,000 tested, 1.2% active | M18 aspartyl aminopeptidase (Plasmodium falciparum 3D7);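 active = inhibition above the campaign mean inhibition over all tested compounds plus 3 SD, cut at about 28% in these data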;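 also: 0% = plate median of test compound wells and 100% = 2 mM ZnCl2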
* = called active by the depositor; ? = inconclusive; . = no result shown.

SMILES | PfG6PD inh | PHOSPHO1 block | ALR H2O2 inh | Cardio protect | PfM18AAP inh
COC(=O)c1cccc(NC(=O)CSc2nc(=O)cc(N)n2-c2ccccc2)c1 | -4 | 17 | 98* | 2 | 5
COc1ccccc1OCC(=O)NNC(=O)c1ccc2c(=O)n3c(nc2c1)CCC3 | 8 | 33 | 4 | -2 | 12
CC(C)(C)OC(=O)N1CCC(NC(=O)c2nc[nH]c2C(=O)N2CCN(c3ccccc3)CC2)CC1 | 0 | . | 16 | 31 | .
NC(=O)C1CCN(c2nc(-c3ccc(Br)cc3)cs2)CC1 | 3 | -5 | . | -7 | 6
CCN(CC)c1ccc(NC(=O)Nc2ccccc2)cc1 | 16 | . | ? | -16 | -34
CC1(C)COC(c2ccc3c(c2)OCO3)OC1 | -1 | . | . | -1 | .
CCOC(=O)c1cc(C)sc1NC(=O)CN1CCN(C(=O)C2CCCO2)CC1 (stereo unspecified) | 11 | 18 | 96* | 6 | 2
COc1ccc(CNC(=O)CC2C[C@H](C(=O)N3CCCCC3)[C@@]3(C)c4[nH]c5ccccc5c4CCN3C2=O)cc1OC (stereo partly specified) | -3 | . | . | 13 | .
Cc1ccccc1C(=O)NC1CCN(C(=O)NC2CCCCC2)CC1 | 9 | 2 | 2 | 0 | -3
COc1ccc2ccccc2c1/C=N/N1C(=O)CSC1=S | 10 | -68 | . | -1 | 30*
CN(Cc1ccccc1)C(CNS(=O)(=O)c1ccccc1)c1ccccc1 (stereo unspecified) | 18 | . | . | -21 | .
Cc1ccc2cccc(NC3OC(=O)c4ccccc43)c2n1 (stereo unspecified) | 6 | -7 | -2 | 4 | 28*
O=C(CSc1nnc(-c2ccc(OC(F)F)cc2)o1)NC(=O)NCc1ccco1 | 8 | 74* | -1 | -2 | 7
Cc1cc(C)cc(C(=O)NCC(=O)OCC(=O)N2CCCC2)c1 | -3 | . | . | 0 | .
COc1cc(OC)cc(-c2n[nH]c(=S)n2-c2ccc3c(c2)OCO3)c1 | 43 | -10 | . | 1 | 32*
CC(C)COc1ccc(C(=O)OCCN2CCOCC2)c(O)c1 | 0 | 16 | 7 | -13 | 1
Cn1c(=O)c2c(SCC(=O)N3CCOCC3)nc(-c3ccccc3Cl)nc2n(C)c1=O | 0 | 8 | 0 | 16 | -7
Cc1ccc(CN2CCSc3ccc(C(=O)NC4CCN(Cc5ccccc5)CC4)cc32)cc1 | -4 | 16 | 27 | 1 | -18
CCN(CC)C(=O)Cn1cc(S(=O)(=O)CC(=O)Nc2ccccc2C)c2ccccc21 | -3 | -1 | . | -2 | 0
CCCc1n[nH]c(=S)n1Cc1ccco1 | 29 | -25 | 47 | 2 | 13
c1ccc(-c2nnc(-c3ccccc3)nn2)cc1 | -5 | 32 | 1 | -10 | -7
COc1cccc(/C=C2\SC(N3CCCC(C)C3)=NC2=O)c1OC (stereo unspecified) | -7 | 24 | 97* | -6 | 10
CC(C)c1nc(SCC(=O)Nc2ccc(C(=O)O)cc2)c2c3c(sc2n1)CCCC3 | -41 | 28 | 99* | 3 | 1
N#CC1=C(N)Oc2cc3ccccc3cc2C1c1cccs1 (stereo unspecified) | 22 | 62* | . | -8 | 10
Cc1nnc(SCC(=O)Nc2ccc(S(N)(=O)=O)cc2)n(N)c1=O | 1 | . | 99* | 14 | .
SMILES | PfG6PD inh | PHOSPHO1 block | ALR H2O2 inh | Cardio protect | PfM18AAP inh
CN(C)CCNC(=O)c1cccc2nc3cccc(F)c3nc12 | -2 | . | . | -18 | .
O=C(Nc1ccccc1Cl)c1cnccn1 | -6 | -11 | -3 | 5 | -4
COc1ccc(N2CCN(CCCn3ccc(NC(=O)OCc4ccccc4)nc3=O)CC2)cc1 | 23 | . | . | -8 | .
CN1c2ccccc2N(C)C1(C)c1cccc2ccccc12 | 32 | 12 | 13 | -9 | 2
CCOC(=O)c1ccc(Nc2nc(N3CCOCC3)nc(N3CCOCC3)n2)cc1 | 14 | 55 | -23 | 10 | -3
O=C(CCNC(=O)C1CCN(S(=O)(=O)c2ccc(F)cc2)CC1)NCCc1cccc(F)c1 | -4 | 15 | -21 | 2 | 0
Oc1ccc(Cl)cc1C1=NCCNC(C(F)(F)C(F)F)=C1 | -4 | 0 | 99* | -1 | 5
CN(C)c1ccc(NC(=O)c2cccc(N3C(=O)CCC3=O)c2)cc1 | 19 | 66* | 99* | -9 | 7
COC(=O)Cc1ccc(NC(=S)Nc2ccc(N3CCOCC3)cc2)cc1 | -8 | 25 | 89* | 4 | 22
CCOc1ccc(CCNC(=O)C2CCN(c3nnc(-n4cccc4)s3)CC2)cc1 | -19 | 0 | -2 | 1 | 2
Cc1cc(Nc2ccc(N3CCC(C)CC3)cc2)n2ncnc2n1 | 13 | 10 | 90* | -10 | 9
O=C(CCc1nc2ccccc2s1)OCC(=O)c1ccccc1 | 16 | -17 | -2 | -2 | 3
Cc1ccc(C(=O)CSc2nnc(CNc3ccc(C)cc3C)n2Cc2ccco2)cc1 | 15 | -16 | 6 | -15 | 2
CN(Cc1nc2ccccc2c(=O)[nH]1)C(=O)c1cc(-c2ccc(Br)cc2)nc2ccccc12 | -5 | . | . | 28 | .
Cc1c(NC(=O)/C(C#N)=C/c2ccc(-c3ccccc3Cl)o2)c(=O)n(-c2ccccc2)n1C | -12 | -9 | 88* | 1 | -4
CN1CCCN=C1/C=C/c1cccs1 | -4 | -4 | -16 | -7 | -1
COc1ccc(C(=S)N2CCN(c3ccccc3C)CC2)cc1OC | 34 | . | . | -7 | .
COc1ccc(NS(=O)(=O)c2ccc3nc(COc4ccc(C#N)cc4)[nH]c3c2)cc1 | 13 | 6 | 98* | -16 | -9
CC(C)CC(=O)NC(=S)Nc1ccc(S(=O)(=O)NC(C)(C)C)cc1 | 2 | -8 | 10 | -18 | -4
Cc1cc(C(F)(F)F)nn1CC(=O)NNC(=S)Nc1ccc(F)cc1 | 0 | 86* | 49 | 3 | 15
COc1ccc(/C=N/NC(=O)CCSc2nc3ccccc3s2)cc1OC | 6 | -2 | 17 | 7 | -5
CCCOc1ccc(CNC(=S)N/N=C/c2ccc([N+](=O)[O-])cc2)cc1 | -14 | 80* | 53 | -4 | 9
O=C(Nc1cccs1)NC1CCCC1 | 40 | 40 | 99* | 11 | -1
Cc1cc(-c2nnc(SCC(=O)Nc3ccc(F)cc3F)n2N)n[nH]1 | 10 | 2 | -7 | 6 | 2
NC(=O)c1ccccc1NC(=O)c1cc(S(=O)(=O)N2CCCCC2)ccc1N1CCOCC1 | 20 | . | . | -2 | .
